Screens deposited in PubChem by National Center for Advancing Translational Sciences (NCATS).
TGFb inhibitor – blocks TGF-b signaling; HepG2 CAGA-GFP TGF-b/SMAD3 reporter, GFP fluorescence, 18 h; TGF-beta stimulated, 500 pg/mL final; Potency, µM (top dose mostly 46.1 µM), without a hit: at the top dose activity, negative = inhibition, hits mostly inhibitors; 410,000 tested, 1.2% active; AID 588855; note: potency is the fitted concentration of half-maximal effect; % is set by controls: 0 for no effect and ±100 for the full control effect; nearly all actives have a fitted effect of over 65% in size
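HEPG2 CAGA-GFP reporter cells (1000/well, DMEM with 1% FBS) received compounds, then recombinant TGF-beta at 500 pg/mL final for 18 hours at 37 degrees C. Per-cell GFP summed per well was normalised to unstimulated and stimulated DMSO controls before curve fitting.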
TDP1 cell CPT – DT40-hTDP1 cell growth loss with CPT; Potency, µM (highest dose often 46.2 µM), without a hit: at the top dose activity change, negative = growth inhibition, most hits filed as inhibitors; chicken DT40 Tdp1-/-;hTDP1 cells + 20 nM CPT, ATP luminescence, 48 h; 420,000 tested, 12% active; note: potency is the fitted concentration of half-maximal effect; % is set by controls: 0 for no effect and ±100 for the full control effect; nearly all actives have a fitted effect of over 55% in size
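Cell growth measured by CellTiter-Glo luminescence after a minimum 48 h, 37 C compound exposure with 20 nM CPT in Tdp1-knockout DT40 cells stably expressing hTDP1, seeded 400/well; qHTS titration format.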
TDP1 cell noCPT – qHTS for Inhibitors of human tyrosyl-DNA phosphodiesterase 1 (TDP1): qHTS in cells in absence of CPT | DT40 Tdp1-/- hTDP1 cells, no CPT, ATP luminescence, 48 h | Potency, µM (doses to about 46.2 µM), for inactives: top-dose activity change, negative = growth inhibition, usual class: inhibitors | 420,000 tested, 15% active | AID 686978, 2013; note: potency is the fitted concentration of half-maximal effect; % is set by controls: 0 for no effect and ±100 for the full control effect; nearly all actives have a fitted effect of over 55% in size
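Growth of hTDP1-complemented DT40 Tdp1-knockout cells is measured by ATP luminescence after at least 48 hr compound exposure at 37 °C, with DMSO substituting for the 20 nM CPT used in the parallel screen.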
TDP1 inh – TDP1 (human) enzyme inhibition; Q9NUW8; recombinant TDP1, AlphaScreen DNA substrate cleavage; Potency, µM (doses to about 130 µM), without a hit: at the top dose activity change, negative = inhibition, usual class: inhibitors; 350,000 tested, 0.28% active; note: potency is the fitted concentration of half-maximal effect; % is set by controls: 0 for no effect and ±100 for the full control effect; nearly all actives have a fitted effect of over 40% in size
Target sequence (Q9NUW8 whole entry, looked up): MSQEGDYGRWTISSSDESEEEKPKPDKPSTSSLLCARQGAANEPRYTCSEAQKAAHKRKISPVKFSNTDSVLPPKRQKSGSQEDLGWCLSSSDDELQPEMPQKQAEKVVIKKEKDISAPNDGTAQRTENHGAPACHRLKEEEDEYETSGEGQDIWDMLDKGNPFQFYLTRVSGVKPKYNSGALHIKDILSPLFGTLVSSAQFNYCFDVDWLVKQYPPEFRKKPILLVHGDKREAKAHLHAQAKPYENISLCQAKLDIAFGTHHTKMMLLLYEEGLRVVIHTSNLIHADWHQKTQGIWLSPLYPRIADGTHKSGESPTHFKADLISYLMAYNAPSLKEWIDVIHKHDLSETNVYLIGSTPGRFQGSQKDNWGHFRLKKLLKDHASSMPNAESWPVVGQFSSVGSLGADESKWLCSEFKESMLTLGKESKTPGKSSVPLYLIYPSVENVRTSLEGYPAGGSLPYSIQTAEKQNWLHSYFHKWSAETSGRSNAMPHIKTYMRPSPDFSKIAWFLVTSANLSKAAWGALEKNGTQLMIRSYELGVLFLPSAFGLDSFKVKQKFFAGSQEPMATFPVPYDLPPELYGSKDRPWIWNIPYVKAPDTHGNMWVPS
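Here, a 5' biotin and 3' phosphotyrosine-FITC DNA oligonucleotide reports Tdp1 activity: intact substrate bridges AlphaScreen beads, while cleavage leaves a 3' phosphate and drops signal. All incubations at room temperature.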
HepG2 viability – HepG2 cytotoxicity, counter-screen for TGF-b inhibitors; Potency, µM (titrated, usually from 46.1 µM), without a hit: at the highest dose activity change, negative = cytotoxicity, hits mostly cytotoxic; HepG2 CAGA-GFP viability, ATP luminescence, 18 h; 410,000 tested, 0.76% active; note: potency is the fitted concentration of half-maximal effect
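HepG2 CAGA-GFP cells (1000/well, DMEM with 1% FBS) received compound, then TGF-beta at 500 pg/mL final, and were incubated 18 hours at 37 degrees C. Viability was read by CellTiter-Glo luminescence. Media-only wells were set as complete cell-killing and DMSO as no toxicity.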
IL1B secr inh – inhibitors of inflammasome signaling (IL-1 beta secretion). THP-1 LPS/ATP IL-1B secretion, AlphaLISA, 16 h; active compounds read low. activity change, % at 57.5 µM. 360,000 tested, 4.7% active. AID 743279; in the data active = activity change below about -50%; inconclusive = mostly about -30% to -49%; note: % is set by controls: 0 for no effect and ±100 for the full control effect
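THP-1 cells pretreated 1 hr with compounds (up to 57.5 uM final), then stimulated with LPS (250 ng/mL final) plus ATP (1.25 mM final); secreted IL-1B measured by AlphaLISA after 16 hr, decreased signal indicating inhibition.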
Numbers without * were called inactive; ? = inconclusive; nt = no result given; [ ] = remark or other dose. Most compounds without a hit are left out; they make up all but 18% or so of the library. Unless noted, calls come from the whole dose curve; as a rule, active = well fitted curve in the direction sought with a large enough effect; inconclusive = small, poorly fitted or top-dose-only effect, or another doubt; inactive = no such curve, though single readings can be large; an effect the other way counts as inactive or inconclusive.

SMILES	TGFb inhibitor	TDP1 cell CPT	TDP1 cell noCPT	TDP1 inh	HepG2 viability	IL1B secr inh
C=CCn1c(=O)[nH]c2cc(C(=O)N3CCN(c4ccc(C(C)=O)cc4)CC3)ccc2c1=O	-5.0%	20.6µM*	16.4µM*	-7.9%	-28.1%	-6.8
COc1cc(CN(C)CC2CCCN(CCc3ccc(F)cc3)C2)c(Cl)cc1O (stereo not drawn)	-7.3%	-2.8%	-28.8%	nt	-10.8%	4.9
Brc1ccc(C[n+]2ccccc2)cc1	?	?	?	-1.6%	-14.9%	0.2
COCCOC(=O)C(C#N)c1nc2ccccc2nc1N1CCCC1 (stereo not drawn)	5.5%	-3.3%	-12.2%	3.8%	5.5%	-16.4
O=C(CSc1nc2c(oc3ccccc32)c(=O)n1CC1CCCO1)NCc1ccccc1 (stereo not drawn)	1.1%	?	?	3.3%	5.2%	7.4
C=CCN1C(=O)C2(OCCO2)c2cc(C)ccc21	0.0%	-11.3%	10.1%	nt	-3.3%	8.7
COc1ccccc1C(=O)Nc1ccnn1C1CCN(C/C=C/c2ccccc2)CC1	-3.9%	23.1µM*	?	2.7%	2.9%	-18.8
CC(C)NC(=O)CC(=O)Nc1ccc2nc3n(c(=O)c2c1)CCCCC3	1.5%	5.8%	-11.2%	5.9%	-20.2%	nt
CS(=O)(=O)N(CC(=O)NCCSCc1cccc(Cl)c1)c1ccccc1F	-19.2%	-8.2%	?	nt	-14.6%	10.2
Cc1cnc(-n2ncc(C(=O)N(C)Cc3cccc4ncccc34)c2C(C)C)nc1-c1ccc(F)cc1	nt	-1.0%	-9.7%	nt	nt	nt
CCCCn1nc2cc(C(=O)NCCc3cccs3)ccc2c1OCC	-12.2%	-3.6%	?	-2.8%	-2.4%	-6.9
COc1cccc(CNc2sc3c(c2C(=O)Nc2ccc(OC)cc2OC)CCC3)c1	?	13µM*	20.6µM*	6.6%	-30.7%	nt
Cc1cccc(NC(=O)CCc2c(C)nc3c(c(C)nn3C(C)(C)C)c2C)c1C	-9.9%	?	?	5.1%	-9.3%	nt
O=C(COC(=O)/C=C/c1ccco1)Nc1ccccc1	-2.3%	-11.9%	2.9%	nt	0.0%	-1.8
Cc1ccc(NC(=O)COC(=O)CCC2CCCC2)c(Br)c1	15.2%	-1.7%	-23.0%	56.2µM*	-22.6%	12.7
O=C(O)COn1c(-c2ccccc2)nc2ccc([N+](=O)[O-])cc21	-5.9%	?	?	25.1µM*	2.3%	27.8
O=C(Nc1ccccc1O)c1cc(S(=O)(=O)N2CCCC2)ccc1Cl	?	?	20.6µM*	-0.4%[12.3 µM]	-29.5%	nt
NC(=O)c1sc2nc3c(c(-c4ccco4)c2c1N)CCC3	?	?	14.1µM*	6.2%	-35.6%	-80.0*
CCN(CC)S(=O)(=O)c1cc(OC)ccc1N=Nc1ccc(O)c2ncccc12	?	7.31µM*	?	nt	-26.1%	34.1
COc1ccc(C)c2sc(=NC(=O)c3ccc(C(C)=O)cc3)n(C)c12	-8.9%	14.6µM*	?	-4.7%	-12.0%	-11.0
CCCCNc1nnc(SCC(=O)c2c(N)n(CCC)c(=O)[nH]c2=O)s1	3.3%	-16.6%	-16.5%	1.4%	-68.7%	2.8
Cc1cccnc1C(NC(=O)C1CCN(Cc2ccccc2)CC1)c1ccc(F)cc1 (stereo not drawn)	4.4%	?	?	nt	3.9%	-14.5
Cc1sc(=NC(=O)c2ccco2)n(C)c1-c1ccc(Cl)cc1	-0.2%	11.6µM*	11.6µM*	-3.1%	2.5%	-16.1
CN(C(=O)COC(=O)CSc1ccc([N+](=O)[O-])cc1)c1ccccc1	-20.7%	23.1µM*	29.1µM*	3.1%	-3.6%	0.0
Cc1cccc(CN2CCC(CNc3ncnc4onc(-c5ccc(Cl)cc5)c34)CC2)c1	?	?	?	1.3%	-32.5%	nt
SMILES	TGFb inhibitor	TDP1 cell CPT	TDP1 cell noCPT	TDP1 inh	HepG2 viability	IL1B secr inh
COc1cccc(CNC(=O)C(NS(=O)(=O)c2ccc3c(c2)oc(=O)n3C)C(C)C)c1 (stereo not drawn)	1.0%	3.7%	6.8%	5.8%	-6.4%	nt
COc1ccc(N2C(N)=NC(N)=NC23CCCC3)cc1	6.5%	?	1.46µM*	7.3%	-8.8%	3.2
CCC(Sc1nc2nccnc2c(=O)n1Cc1ccc(Cl)cc1)C(=O)NC1CCCCC1 (stereo not drawn)	-24.5%	?	?	5.2%	-25.2%	nt
C#CCOCCOCCOCCNc1nc(N2CCN(C(=O)Cn3cc(CC(C)O)nn3)CC2)nc(N2CCN(C(=O)[C@H]([C@@H](C)CC)n3cc(CCCCN)nn3)CC2)n1 (stereo partly drawn)	22.1%	3.4%	13.8%	nt	-2.7%	13.7
O=C(Cn1cnc(S(=O)(=O)N2CCOCC2)c1)Nc1ccc(OC(F)(F)F)cc1	-8.3%	-7.1%	10.2%	0.5%	-4.7%	10.2
CCSc1ccc2nnc(-c3cccc(F)c3)n2n1	1.4%	-24.8%	?	2.8%	-30.8%	-18.2
Cc1nc2cc(NC(=O)COc3ccc(C#N)cc3)ccc2n1-c1ccccc1	-9.8%	?	?	2.0%	-14.6%	-13.5
CC(C)C(=O)Nc1c(-c2cccc(Cl)c2)c(=O)c2ccccc2n1C	2.4%	18.4µM*	23.1µM*	nt	-10.8%	8.2
Cc1ccc(S(=O)(=O)n2nccc2-c2c(-c3ccccc3)noc2C)cc1	?	?	18.4µM*	5.7%	-9.6%	nt
O=C1CS/C(=N/N=C2CCCC2)N1	-1.0%	1.6%	7.0%	3.7%	6.1%	7.6
CCc1ccc(-n2nc3ccc(NC(=O)c4ccc5c(c4)OCO5)cc3n2)cc1	0.0%	20.6µM*	?	0.5%	4.6%	7.5
CCc1ccc(C2c3[nH]c4ccccc4c3CCN2C(=O)CNC(N)=O)cc1 (stereo not drawn)	-19.5%	-13.5%	-7.5%	nt	-9.3%	-57.0*
Cc1ccc(SCC(Cc2ccccc2)N2CCN(C)CCC2=O)cc1 (stereo not drawn)	-11.5%	nt	nt	10.3%	-26.1%	nt
Cc1cc(NCCCCCCCNc2cc(C)nc3cc([N+](=O)[O-])ccc23)c2ccc([N+](=O)[O-])cc2n1	8.91µM*	1.64µM*	1.3µM*	nt	-116.8%	-103.2*
COc1ccc2c(C)cc(Sc3nnnn3-c3ccccc3)nc2c1	?	?	?	0.0%	4.7%	-94.7*
